# Measured values from PubChem BioAssay (EPA / NIEHS).
# Records with an inconclusive call do not appear. Calls of active or inactive are those of the source. The calls were made as follows: active = hit-call score of the fitted dose curve at least 0.9, where 1 is the maximum; inconclusive = response in the unintended direction; inactive = score below 0.9.
# Legend:
# [1] = Tanguay_ZF_120hpf_YSE_legacy: (Legacy) Oregon State University Tanguay Lab 120 Hour Post-fertilization zebrafish Assay for Yolk Sac Edema (AID 2283634);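 as to AC50: actives raise the incidence of yolk sac edema above the DMSO baseline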
# Procedure, shortened: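 Dechorionated Tropical 5D wild-type zebrafish embryos were exposed statically, one per well, from 6 to 120 hpf at 28C in 0.64% DMSO. Yolk sac edema was scored present/absent by brightfield at 120 hpf, and dead embryos were excluded.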
# [2] = Tanguay_ZF_120hpf_EYE_legacy: (Legacy) Oregon State University Tanguay Lab 120 Hour Post-fertilization zebrafish Assay for Eye Malformation (AID 2283636);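 also: binary presence or absence of eye malformation scored by brightfield in 120 hpf larvae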
# Procedure, shortened: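 5D wild-type embryos, pronase-dechorionated at 4 hpf; static exposure 6–120 hpf, 28C, dark; DMSO 0.64% final; 5uM trimethyltin chloride positive control. Binary eye-defect scoring at 120 hpf; dead embryos not scored.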
# [3] = Tanguay_ZF_120hpf_SNOU_legacy: (Legacy) Oregon State University Tanguay Lab 120 Hour Post-fertilization zebrafish Assay for Snout Malformation (AID 2283637)
# Procedure, shortened: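 Binary brightfield scoring of snout malformation at 120 hpf. Dechorionated 5D wild-type embryos, one per well, static exposure from 6 hpf at 28C, sealed and dark; final DMSO 0.64% (vol/vol), DMSO as baseline; 5uM trimethyltin chloride positive control.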
# [4] = Tanguay_ZF_120hpf_JAW_legacy: (Legacy) Oregon State University Tanguay Lab 120 Hour Post-fertilization zebrafish Assay for Jaw Malformation (AID 2283638);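 as to AC50: active means more embryos with jaw malformation than DMSO controls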
# Procedure, shortened: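 Dechorionated Tropical 5D wild-type zebrafish embryos, one per well, exposed statically from 6 hpf to 120 hpf at 28C in 0.64% DMSO. Jaw malformation was scored by brightfield microscopy as present or absent. It was not scored in dead embryos.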
# [5] = Tanguay_ZF_120hpf_OTIC_legacy: (Legacy) Oregon State University Tanguay Lab 120 Hour Post-fertilization zebrafish Assay for Otic Vesicle Malformation (AID 2283639)
# Procedure, shortened: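 Statically exposed wild-type 5D zebrafish embryos, kept sealed and dark at 28C through 120 hours post fertilization, were examined by brightfield microscopy for otic vesicle defects. Responses were recorded as present or absent and analysed relative to DMSO.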
# [6] = Tanguay_ZF_120hpf_PE_legacy: (Legacy) Oregon State University Tanguay Lab 120 Hour Post-fertilization zebrafish Assay for Pericardial Edema (AID 2283640);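 as to AC50: potency for increased incidence of pericardial edema versus DMSO baseline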
# Procedure, shortened: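 Tropical 5D wild-type zebrafish embryos were statically exposed until 120 hpf at 28C, with 0.64% DMSO final. Pericardial edema was scored by brightfield as present or absent; endpoints were not scored in dead embryos.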
# [7] = Tanguay_ZF_120hpf_BRAI_legacy: (Legacy) Oregon State University Tanguay Lab 120 Hour Post-fertilization zebrafish Assay for Brain Malformation (AID 2283641)
# Procedure, shortened: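 Tropical 5D wild-type zebrafish embryos exposed statically until 120 hpf at 28C, 0.64% DMSO final, sealed and dark. Brain malformation scored present/absent by brightfield at 120 hpf; dead embryos excluded. Trimethyltin chloride 5uM positive control.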
# [8] = Tanguay_ZF_120hpf_SOMI_legacy: (Legacy) Oregon State University Tanguay Lab 120 Hour Post-fertilization zebrafish Assay for Somite Malformation (AID 2283647)
# Procedure, shortened: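 Dechorionated Tropical 5D wild-type zebrafish embryos, one per well from 6 hpf, statically exposed at 28C to 120 hpf in 0.64% DMSO; somite malformation scored present/absent by brightfield; trimethyltin 5 uM positive control; dead embryos not scored.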
# [9] = Tanguay_ZF_120hpf_PFIN_legacy: (Legacy) Oregon State University Tanguay Lab 120 Hour Post-fertilization zebrafish Assay for Pectoral Fin Malformation (AID 2283648);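 also: each larva judged yes or no for fin defect by brightfield with dead larvae skipped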
# Procedure, shortened: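 Binary pectoral fin malformation call at 120 hpf by brightfield microscopy; 5D wild-type zebrafish, chorion removed at 4 hpf, one embryo per well from 6 hpf, static exposure at 28C; DMSO (0.64% final) as baseline.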
# [10] = Tanguay_ZF_120hpf_CFIN_legacy: (Legacy) Oregon State University Tanguay Lab 120 Hour Post-fertilization zebrafish Assay for Caudal Fin Malformation (AID 2283649)
# Procedure, shortened: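 Dechorionated Tropical 5D wild-type embryos, one per well from 6 hpf, static exposure to 120 hpf at 28C in 0.64% DMSO. Caudal fin malformation scored by brightfield as present/absent; not scored in dead embryos.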
# [11] = Tanguay_ZF_120hpf_PIG_legacy: (Legacy) Oregon State University Tanguay Lab 120 Hour Post-fertilization zebrafish Assay for Pigmentation Malformation (AID 2283650)
# Procedure, shortened: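 Brightfield scoring of pigmentation malformation at 120 hpf, recorded as binary present/absent per larva. Exposure: dechorionated 5D wild-type embryos, one per well, static from 6 hpf at 28C, final DMSO 0.64% (vol/vol). Dead embryos not scored.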
# [12] = Tanguay_ZF_120hpf_SWIM_legacy: (Legacy) Oregon State University Tanguay Lab 120 Hour Post-fertilization zebrafish Assay for Swim Bladder Malformation (AID 2283654);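 also: swim bladder malformation in each larva scored yes or no under brightfield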
# Procedure, shortened: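 Tropical 5D embryos dechorionated at 4 hpf; 1 embryo/well from 6 hpf; static, sealed, dark exposure at 28C until 120 hpf; final DMSO 0.64%; 5uM trimethyltin chloride positive control; swim bladder defect recorded yes/no; dead embryos not scored.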
# [13] = Tanguay_ZF_120hpf_TRUN_legacy: (Legacy) Oregon State University Tanguay Lab 120 Hour Post-fertilization zebrafish Assay for Truncated Body (AID 2283655)
# Procedure, shortened: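 Dechorionated Tropical 5D wild-type embryos placed singly from 6 hpf and statically exposed to 120 hpf at 28C, final DMSO 0.64%. Truncated body scored as present/absent by brightfield; not scored in dead embryos.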
# [14] = Tanguay_ZF_120hpf_NC_legacy: (Legacy) Oregon State University Tanguay Lab 120 Hour Post-fertilization zebrafish Assay for Notochord and Tail Malformation (AID 2283656)
# Procedure, shortened: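 Binary scoring of notochord distortion by brightfield microscopy; embryos dying were not scored. Wild-type Tropical 5D embryos, chorion removed, exposed singly and statically from 6 to 120 hpf, 28C, sealed, 0.64% DMSO.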
# [15] = Tanguay_ZF_120hpf_AXIS_legacy: (Legacy) Oregon State University Tanguay Lab 120 Hour Post-fertilization zebrafish Assay for Body Axis Malformation (AID 2283635)
# Procedure, shortened: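 Dechorionated wild-type Tropical 5D zebrafish embryos, one per well, statically exposed from 6 hpf to 120 hpf at 28C in 0.64% DMSO final. Body axis malformation scored present/absent by brightfield microscopy at 120 hpf; dead embryos excluded.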
# [16] = Tanguay_ZF_120hpf_CIRC_legacy: (Legacy) Oregon State University Tanguay Lab 120 Hour Post-fertilization zebrafish Assay for Circulatory Malformation (AID 2283651)
# Procedure, shortened: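 Embryos are dechorionated at 4 hpf, plated one per well at 6 hpf, then held under static exposure at 28C until 120 hpf. Malformations are recorded as binary calls; mortality excludes other endpoints.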
compound,measurement,setting,value
Fc1ccc(Oc2ccnc3cc(Cl)cc(Cl)c23)cc1,outcome,[1],inactive
same,outcome,[2],inactive
same,outcome,[3],inactive
same,outcome,[4],inactive
same,outcome,[5],inactive
same,outcome,[6],inactive
same,outcome,[7],inactive
same,outcome,[8],inactive
same,outcome,[9],inactive
same,outcome,[10],inactive
same,outcome,[11],inactive
same,outcome,[12],inactive
same,outcome,[13],inactive
same,outcome,[14],inactive
C#CCOS(=O)OC1CCCCC1Oc1ccc(C(C)(C)C)cc1 (stereo not drawn),outcome,[1],inactive
same,outcome,[15],inactive
same,outcome,[3],inactive
same,outcome,[4],inactive
same,outcome,[5],inactive
same,outcome,[6],inactive
same,outcome,[7],inactive
same,outcome,[8],inactive
same,outcome,[9],inactive
same,outcome,[10],inactive
same,outcome,[11],inactive
same,outcome,[12],inactive
same,outcome,[14],inactive
CNC(=S)S,outcome,[1],inactive
same,outcome,[2],inactive
same,outcome,[4],inactive
same,outcome,[5],inactive
same,outcome,[6],inactive
same,outcome,[7],inactive
same,outcome,[8],inactive
same,outcome,[9],inactive
same,outcome,[10],inactive
same,outcome,[11],inactive
same,outcome,[13],inactive
same,outcome,[14],inactive
COP(=S)(OC)Oc1nc(Cl)c(Cl)cc1Cl,outcome,[1],inactive
same,outcome,[2],inactive
same,AC50,[4],34 µM (active)
same,outcome,[5],inactive
same,outcome,[7],inactive
same,outcome,[8],inactive
same,outcome,[9],inactive
same,outcome,[10],inactive
same,outcome,[11],inactive
same,outcome,[12],inactive
same,outcome,[13],inactive
same,outcome,[14],inactive
COc1ccc(C(c2ccc(OC)cc2)C(Cl)(Cl)Cl)cc1,outcome,[1],inactive
same,outcome,[2],inactive
same,outcome,[4],inactive
same,outcome,[6],inactive
same,outcome,[7],inactive
same,outcome,[8],inactive
same,outcome,[9],inactive
same,outcome,[10],inactive
same,outcome,[12],inactive
same,outcome,[13],inactive
N#Cc1nn(-c2c(Cl)cc(C(F)(F)F)cc2Cl)c(N)c1S(=O)C(F)(F)F (stereo not drawn),AC50,[1],0.0235 µM (active)
same,outcome,[2],inactive
same,outcome,[4],inactive
same,outcome,[5],inactive
same,outcome,[6],inactive
same,outcome,[7],inactive
same,outcome,[9],inactive
same,outcome,[10],inactive
same,outcome,[11],inactive
same,outcome,[12],inactive
same,outcome,[13],inactive
same,outcome,[14],inactive
COP(N)(=O)SC (stereo not drawn),outcome,[1],inactive
same,outcome,[5],inactive
same,outcome,[6],inactive
same,outcome,[7],inactive
same,outcome,[8],inactive
same,outcome,[10],inactive
same,outcome,[11],inactive
same,outcome,[12],inactive
same,outcome,[13],inactive
CS/C(C)=N/OC(=O)N(C)SN(C)C(=O)O/N=C(\C)SC,outcome,[1],inactive
same,outcome,[2],inactive
same,outcome,[4],inactive
same,outcome,[5],inactive
same,outcome,[6],inactive
same,outcome,[7],inactive
same,outcome,[10],inactive
same,outcome,[11],inactive
same,outcome,[12],inactive
same,outcome,[13],inactive
same,AC50,[14],25 µM (active)
CC(C)C1(C)N=C(c2nc3ccccc3cc2C(=O)O)NC1=O (stereo not drawn),outcome,[1],inactive
same,outcome,[2],inactive
same,outcome,[4],inactive
same,outcome,[5],inactive
same,outcome,[6],inactive
same,outcome,[7],inactive
same,outcome,[8],inactive
same,outcome,[9],inactive
same,outcome,[11],inactive
same,outcome,[12],inactive
same,outcome,[13],inactive
same,outcome,[14],inactive
CCCCC(CC)COC(=O)c1ccccc1C(=O)OCC(CC)CCCC (stereo not drawn),outcome,[1],inactive
same,outcome,[2],inactive
same,outcome,[4],inactive
same,outcome,[5],inactive
same,outcome,[7],inactive
same,outcome,[8],inactive
same,outcome,[9],inactive
same,outcome,[10],inactive
same,outcome,[11],inactive
same,outcome,[12],inactive
same,outcome,[13],inactive
same,outcome,[14],inactive
CCOc1cc(Oc2ccc(C(F)(F)F)cc2Cl)ccc1[N+](=O)[O-],outcome,[1],inactive
same,outcome,[4],inactive
same,outcome,[6],inactive
same,outcome,[8],inactive
same,outcome,[9],inactive
same,outcome,[10],inactive
same,outcome,[12],inactive
same,outcome,[13],inactive
same,outcome,[14],inactive
Oc1ccccc1-c1ccccc1,outcome,[1],inactive
same,outcome,[2],inactive
same,outcome,[4],inactive
same,outcome,[6],inactive
same,outcome,[7],inactive
same,outcome,[8],inactive
same,outcome,[9],inactive
same,outcome,[10],inactive
same,outcome,[11],inactive
same,outcome,[16],inactive
same,outcome,[12],inactive
same,outcome,[13],inactive
same,outcome,[14],inactive
CC(C)(C)c1ccc(CSc2cnn(C(C)(C)C)c(=O)c2Cl)cc1,outcome,[1],inactive
same,outcome,[2],inactive
same,outcome,[4],inactive
same,outcome,[5],inactive
same,outcome,[6],inactive
same,outcome,[7],inactive
same,outcome,[9],inactive
same,outcome,[10],inactive
same,outcome,[16],inactive
same,outcome,[12],inactive
same,outcome,[13],inactive
same,outcome,[14],inactive
CCOC(=O)CC(SP(=S)(OC)OC)C(=O)OCC (stereo not drawn),AC50,[1],37.4 µM (active)
same,AC50,[2],38.7 µM (active)
same,AC50,[4],33.7 µM (active)
same,outcome,[5],inactive
same,AC50,[6],37 µM (active)
same,outcome,[7],inactive
same,AC50,[8],32 µM (active)
same,AC50,[9],34 µM (active)
same,AC50,[10],36.2 µM (active)
same,AC50,[12],28.8 µM (active)
same,AC50,[13],34.2 µM (active)
same,outcome,[14],inactive
